# How the values were obtained:
# Assay in all cases: DAPPL (digital affinity profiling via proximity ligation, sequencing); 10 mM Tris-HCl pH 7.5, 50 mM NaCl, 1 mM DTT, 4% glycerol, room temperature, 30 min; GST-TFs on glutathione beads, 16-mer random dsDNA library, 0.1% formaldehyde crosslink after washing; high values mean tight binding
# Settings in all cases: protein: recombinant; tags: N-terminal GST; dsDNA, one strand shown
# FLI1 = biological target: T1, FLI1 (Homo sapiens, UniProt Q01543 1-452)
# T1 sequence: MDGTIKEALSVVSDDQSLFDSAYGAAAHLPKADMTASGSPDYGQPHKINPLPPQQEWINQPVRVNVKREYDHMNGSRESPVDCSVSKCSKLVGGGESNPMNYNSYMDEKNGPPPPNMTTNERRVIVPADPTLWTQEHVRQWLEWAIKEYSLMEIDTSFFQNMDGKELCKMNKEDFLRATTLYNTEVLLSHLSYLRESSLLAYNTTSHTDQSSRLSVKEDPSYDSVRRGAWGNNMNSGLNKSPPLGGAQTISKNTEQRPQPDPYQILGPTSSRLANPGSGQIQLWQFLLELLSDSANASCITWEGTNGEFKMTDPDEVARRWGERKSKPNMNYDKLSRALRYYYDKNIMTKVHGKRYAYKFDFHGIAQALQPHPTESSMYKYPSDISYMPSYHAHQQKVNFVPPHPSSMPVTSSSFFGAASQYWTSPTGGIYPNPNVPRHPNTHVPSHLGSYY
# Summary of the method: (§1)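 Beads coated with glutathione captured GST-fused human transcription factors that had been expressed in yeast, and the factors were then given DNA barcodes and pooled with a tag-only sample. The pools were incubated with 200 nmole of a random double-stranded 16-mer DNA library in Tris/NaCl/DTT/glycerol buffer for 30 min at room temperature, washed, crosslinked with 0.1% formaldehyde and proximity-ligated with BsaI/T4 ligase at 37 °C for 1 h. PCR amplification and Illumina NextSeq500 sequencing came last. Binding signal is each hexamer's read frequency for a factor divided by its frequency for the tag-only sample.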
# ELK1 = biological target: T2, ELK1 (Homo sapiens, UniProt P19419 1-428)
# T2 sequence: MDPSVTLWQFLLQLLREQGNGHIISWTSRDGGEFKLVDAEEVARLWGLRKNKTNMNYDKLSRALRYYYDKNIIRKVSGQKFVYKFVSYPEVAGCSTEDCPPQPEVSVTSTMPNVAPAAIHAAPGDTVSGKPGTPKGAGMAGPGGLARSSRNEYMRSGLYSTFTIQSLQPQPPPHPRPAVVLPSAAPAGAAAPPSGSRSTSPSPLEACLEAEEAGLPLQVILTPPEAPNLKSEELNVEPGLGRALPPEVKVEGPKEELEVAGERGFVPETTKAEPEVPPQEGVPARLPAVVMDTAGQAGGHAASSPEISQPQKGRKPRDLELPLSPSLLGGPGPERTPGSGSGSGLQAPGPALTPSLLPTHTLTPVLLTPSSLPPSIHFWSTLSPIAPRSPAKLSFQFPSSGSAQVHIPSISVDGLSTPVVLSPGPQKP
# Summary of the method: as §1
# GABPA = biological target: T3, GABPA (Homo sapiens, UniProt Q06546 1-454)
# T3 sequence: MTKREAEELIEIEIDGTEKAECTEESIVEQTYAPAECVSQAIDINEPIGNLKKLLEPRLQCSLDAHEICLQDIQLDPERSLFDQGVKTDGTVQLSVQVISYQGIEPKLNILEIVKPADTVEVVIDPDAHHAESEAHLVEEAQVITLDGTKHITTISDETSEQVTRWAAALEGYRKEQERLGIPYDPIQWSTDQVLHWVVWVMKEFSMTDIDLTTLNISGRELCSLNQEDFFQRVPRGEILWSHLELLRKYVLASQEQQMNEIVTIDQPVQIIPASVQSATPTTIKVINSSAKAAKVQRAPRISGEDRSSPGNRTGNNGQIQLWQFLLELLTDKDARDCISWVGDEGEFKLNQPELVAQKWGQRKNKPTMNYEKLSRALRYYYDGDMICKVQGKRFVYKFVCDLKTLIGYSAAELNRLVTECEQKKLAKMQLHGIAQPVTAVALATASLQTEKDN
# Summary of the method: as §1
# ERG = biological target: T4, ERG (Homo sapiens, UniProt P11308 1-479)
# T4 sequence: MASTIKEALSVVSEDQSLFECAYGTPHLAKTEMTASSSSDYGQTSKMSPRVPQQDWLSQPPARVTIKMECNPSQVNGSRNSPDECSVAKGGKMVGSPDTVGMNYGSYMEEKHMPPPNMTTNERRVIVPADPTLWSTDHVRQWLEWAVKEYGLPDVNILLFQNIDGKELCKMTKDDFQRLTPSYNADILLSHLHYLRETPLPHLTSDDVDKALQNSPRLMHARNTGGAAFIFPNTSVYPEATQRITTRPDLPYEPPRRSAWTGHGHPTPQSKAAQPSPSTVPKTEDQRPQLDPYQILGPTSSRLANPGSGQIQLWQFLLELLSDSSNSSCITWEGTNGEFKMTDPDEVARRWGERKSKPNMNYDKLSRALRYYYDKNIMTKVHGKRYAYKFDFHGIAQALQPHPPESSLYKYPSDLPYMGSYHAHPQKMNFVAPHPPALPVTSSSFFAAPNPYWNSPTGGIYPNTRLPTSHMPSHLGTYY
# Summary of the method: as §1
# ELF1 = ELF1 (Homo sapiens, UniProt P32519 1-619)
# ELF1, sequence (P32519 whole entry): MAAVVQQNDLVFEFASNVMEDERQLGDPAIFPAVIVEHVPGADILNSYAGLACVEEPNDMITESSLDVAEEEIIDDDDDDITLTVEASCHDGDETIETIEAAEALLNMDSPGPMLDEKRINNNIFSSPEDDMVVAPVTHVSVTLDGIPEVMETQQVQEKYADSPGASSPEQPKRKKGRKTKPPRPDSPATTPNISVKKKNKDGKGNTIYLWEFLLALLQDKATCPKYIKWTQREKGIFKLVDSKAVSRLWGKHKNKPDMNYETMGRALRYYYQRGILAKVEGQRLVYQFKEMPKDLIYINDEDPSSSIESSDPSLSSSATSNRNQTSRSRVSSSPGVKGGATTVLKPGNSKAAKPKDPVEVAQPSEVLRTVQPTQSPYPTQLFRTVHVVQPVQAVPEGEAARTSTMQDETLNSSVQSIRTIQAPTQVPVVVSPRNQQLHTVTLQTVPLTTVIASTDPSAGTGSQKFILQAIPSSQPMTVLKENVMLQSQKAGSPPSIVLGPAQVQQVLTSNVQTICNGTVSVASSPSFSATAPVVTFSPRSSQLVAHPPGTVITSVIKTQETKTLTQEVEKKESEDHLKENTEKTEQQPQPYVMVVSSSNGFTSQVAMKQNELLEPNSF
# Summary of the method: as §1
# EHF = biological target: T5, EHF (Homo sapiens, UniProt Q9NZC4 1-300)
# T5 sequence: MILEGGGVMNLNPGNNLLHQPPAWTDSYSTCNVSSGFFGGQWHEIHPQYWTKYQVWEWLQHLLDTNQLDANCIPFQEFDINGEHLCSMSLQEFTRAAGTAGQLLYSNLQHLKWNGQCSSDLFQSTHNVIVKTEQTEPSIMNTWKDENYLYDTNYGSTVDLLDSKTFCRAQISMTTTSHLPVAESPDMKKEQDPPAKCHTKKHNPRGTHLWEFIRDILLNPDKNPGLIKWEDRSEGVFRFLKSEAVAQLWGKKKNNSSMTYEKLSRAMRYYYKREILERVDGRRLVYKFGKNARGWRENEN
# Summary of the method: as §1
# SPI1 = SPI1 (Homo sapiens, UniProt P17947 1-270)
# Summary of the method: as §1
# SPIB = SPIB (Homo sapiens, UniProt Q01892 1-262)
# SPIB, sequence (Q01892 whole entry): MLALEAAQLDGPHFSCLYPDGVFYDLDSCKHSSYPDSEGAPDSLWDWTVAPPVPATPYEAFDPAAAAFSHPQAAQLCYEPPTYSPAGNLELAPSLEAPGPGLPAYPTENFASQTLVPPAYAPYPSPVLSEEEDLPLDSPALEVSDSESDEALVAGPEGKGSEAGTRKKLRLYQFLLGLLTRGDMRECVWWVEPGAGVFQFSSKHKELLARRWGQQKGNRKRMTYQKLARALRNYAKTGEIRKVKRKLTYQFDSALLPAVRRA
# Summary of the method: as §1
# ELK3 = biological target: T6, ELK3 (Homo sapiens, UniProt P41970 1-407)
# T6 sequence: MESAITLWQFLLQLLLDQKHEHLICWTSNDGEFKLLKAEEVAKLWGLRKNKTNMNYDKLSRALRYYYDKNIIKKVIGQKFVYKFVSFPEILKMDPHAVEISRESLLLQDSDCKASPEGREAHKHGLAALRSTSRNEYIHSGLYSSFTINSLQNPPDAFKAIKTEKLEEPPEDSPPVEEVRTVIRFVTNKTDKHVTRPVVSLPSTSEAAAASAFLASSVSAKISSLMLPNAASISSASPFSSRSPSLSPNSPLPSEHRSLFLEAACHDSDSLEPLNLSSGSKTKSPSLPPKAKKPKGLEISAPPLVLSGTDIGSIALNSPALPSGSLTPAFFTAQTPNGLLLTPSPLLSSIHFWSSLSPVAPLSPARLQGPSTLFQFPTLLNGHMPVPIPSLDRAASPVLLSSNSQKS
# Summary of the method: as §1
# FEV = biological target: T7, FEV (Homo sapiens, UniProt Q99581 1-238)
# T7 sequence: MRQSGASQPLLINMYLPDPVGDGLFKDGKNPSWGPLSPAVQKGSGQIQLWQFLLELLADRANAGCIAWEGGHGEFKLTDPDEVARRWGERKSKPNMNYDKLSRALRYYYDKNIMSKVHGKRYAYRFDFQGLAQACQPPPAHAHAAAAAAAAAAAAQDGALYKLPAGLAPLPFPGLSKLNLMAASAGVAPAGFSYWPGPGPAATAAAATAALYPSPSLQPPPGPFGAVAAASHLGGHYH
# Summary of the method: as §1
# ETV5 = ETV5 (Homo sapiens, UniProt P41161 1-510)
# ETV5, sequence (P41161 whole entry): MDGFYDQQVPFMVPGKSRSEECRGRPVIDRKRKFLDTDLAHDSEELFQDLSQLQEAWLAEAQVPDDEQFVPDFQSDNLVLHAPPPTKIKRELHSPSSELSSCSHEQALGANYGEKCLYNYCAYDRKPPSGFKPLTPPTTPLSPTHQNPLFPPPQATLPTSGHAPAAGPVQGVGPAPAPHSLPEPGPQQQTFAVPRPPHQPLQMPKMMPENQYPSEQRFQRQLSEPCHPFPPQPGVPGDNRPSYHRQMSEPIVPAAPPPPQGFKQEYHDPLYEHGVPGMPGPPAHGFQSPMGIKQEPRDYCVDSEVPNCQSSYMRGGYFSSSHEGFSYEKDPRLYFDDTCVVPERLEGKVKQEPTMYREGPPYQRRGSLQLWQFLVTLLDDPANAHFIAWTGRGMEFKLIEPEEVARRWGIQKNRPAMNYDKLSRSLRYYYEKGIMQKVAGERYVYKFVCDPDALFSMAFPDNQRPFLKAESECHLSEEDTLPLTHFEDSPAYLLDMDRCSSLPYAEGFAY
# Summary of the method: as §1
# SPIC = biological target: T8, SPIC (Homo sapiens, UniProt Q8N5J4 1-248)
# T8 sequence: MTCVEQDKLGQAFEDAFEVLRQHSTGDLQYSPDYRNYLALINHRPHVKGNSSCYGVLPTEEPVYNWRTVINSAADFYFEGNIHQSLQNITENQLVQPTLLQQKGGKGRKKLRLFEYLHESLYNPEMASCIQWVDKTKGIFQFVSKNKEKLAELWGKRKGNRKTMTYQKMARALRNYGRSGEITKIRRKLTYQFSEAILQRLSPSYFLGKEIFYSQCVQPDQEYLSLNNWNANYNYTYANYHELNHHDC
# Summary of the method: as §1
# ELF4 = ELF4 (Homo sapiens, UniProt Q99607 1-663)
# ELF4, sequence (Q99607 whole entry): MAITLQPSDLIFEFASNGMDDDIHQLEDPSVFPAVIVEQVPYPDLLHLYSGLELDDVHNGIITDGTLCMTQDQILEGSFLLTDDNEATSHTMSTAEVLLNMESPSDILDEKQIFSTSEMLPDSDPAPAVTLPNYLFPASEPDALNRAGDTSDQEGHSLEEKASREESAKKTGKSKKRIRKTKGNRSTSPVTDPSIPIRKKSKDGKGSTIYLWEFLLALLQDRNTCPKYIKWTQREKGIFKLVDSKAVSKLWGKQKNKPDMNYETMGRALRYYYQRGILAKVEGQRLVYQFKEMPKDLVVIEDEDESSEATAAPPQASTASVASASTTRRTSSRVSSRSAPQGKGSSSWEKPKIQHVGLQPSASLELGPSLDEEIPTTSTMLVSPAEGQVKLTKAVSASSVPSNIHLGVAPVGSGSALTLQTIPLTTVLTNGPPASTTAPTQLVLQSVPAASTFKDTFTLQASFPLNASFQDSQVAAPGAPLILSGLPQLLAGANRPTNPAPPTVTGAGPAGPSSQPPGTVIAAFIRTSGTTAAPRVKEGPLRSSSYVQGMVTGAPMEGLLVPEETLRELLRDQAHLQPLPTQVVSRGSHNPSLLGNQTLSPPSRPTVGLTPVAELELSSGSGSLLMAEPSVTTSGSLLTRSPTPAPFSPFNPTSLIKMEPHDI
# Summary of the method: as §1
# ELK4 = biological target: T9, ELK4 (Homo sapiens, UniProt P28324-2 1-405)
# T9 sequence: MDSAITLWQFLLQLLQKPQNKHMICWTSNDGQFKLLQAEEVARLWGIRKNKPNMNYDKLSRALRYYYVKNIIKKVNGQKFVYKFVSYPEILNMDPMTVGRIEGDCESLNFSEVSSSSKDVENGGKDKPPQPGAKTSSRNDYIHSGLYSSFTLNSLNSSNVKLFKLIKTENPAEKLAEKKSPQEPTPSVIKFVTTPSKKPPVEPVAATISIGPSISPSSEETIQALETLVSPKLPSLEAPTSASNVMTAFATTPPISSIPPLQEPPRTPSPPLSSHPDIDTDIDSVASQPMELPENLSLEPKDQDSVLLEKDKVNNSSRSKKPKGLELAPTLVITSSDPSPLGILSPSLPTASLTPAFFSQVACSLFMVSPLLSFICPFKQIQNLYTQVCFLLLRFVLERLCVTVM
# Summary of the method: as §1
# ETV2 = biological target: T10, ETV2 (Homo sapiens, UniProt O00321 1-342)
# T10 sequence: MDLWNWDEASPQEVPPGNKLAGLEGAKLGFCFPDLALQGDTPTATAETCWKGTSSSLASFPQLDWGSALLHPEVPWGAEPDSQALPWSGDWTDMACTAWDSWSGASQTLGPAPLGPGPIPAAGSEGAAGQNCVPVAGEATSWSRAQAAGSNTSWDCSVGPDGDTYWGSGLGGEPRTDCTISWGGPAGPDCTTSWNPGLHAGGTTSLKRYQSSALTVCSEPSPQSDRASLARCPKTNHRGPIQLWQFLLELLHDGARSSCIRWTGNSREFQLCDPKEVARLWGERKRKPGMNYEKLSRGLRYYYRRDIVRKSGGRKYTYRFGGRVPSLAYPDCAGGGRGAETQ
# Summary of the method: as §1
# ELF3 = biological target: T11, ELF3 (Homo sapiens, UniProt P78545 1-371)
# T11 sequence: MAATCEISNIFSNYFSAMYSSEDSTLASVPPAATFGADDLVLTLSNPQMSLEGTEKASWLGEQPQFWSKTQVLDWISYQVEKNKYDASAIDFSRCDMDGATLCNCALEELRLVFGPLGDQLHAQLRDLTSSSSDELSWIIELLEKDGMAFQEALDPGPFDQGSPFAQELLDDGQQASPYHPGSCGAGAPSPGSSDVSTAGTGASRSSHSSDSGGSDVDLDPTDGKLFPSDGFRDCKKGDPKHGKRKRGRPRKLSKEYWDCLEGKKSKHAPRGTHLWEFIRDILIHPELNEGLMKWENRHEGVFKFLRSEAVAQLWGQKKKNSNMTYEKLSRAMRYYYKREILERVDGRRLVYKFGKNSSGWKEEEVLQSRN
# Summary of the method: as §1
# ETV1 = ETV1 (Homo sapiens, UniProt P50549 1-477)
# ETV1, sequence (P50549 whole entry): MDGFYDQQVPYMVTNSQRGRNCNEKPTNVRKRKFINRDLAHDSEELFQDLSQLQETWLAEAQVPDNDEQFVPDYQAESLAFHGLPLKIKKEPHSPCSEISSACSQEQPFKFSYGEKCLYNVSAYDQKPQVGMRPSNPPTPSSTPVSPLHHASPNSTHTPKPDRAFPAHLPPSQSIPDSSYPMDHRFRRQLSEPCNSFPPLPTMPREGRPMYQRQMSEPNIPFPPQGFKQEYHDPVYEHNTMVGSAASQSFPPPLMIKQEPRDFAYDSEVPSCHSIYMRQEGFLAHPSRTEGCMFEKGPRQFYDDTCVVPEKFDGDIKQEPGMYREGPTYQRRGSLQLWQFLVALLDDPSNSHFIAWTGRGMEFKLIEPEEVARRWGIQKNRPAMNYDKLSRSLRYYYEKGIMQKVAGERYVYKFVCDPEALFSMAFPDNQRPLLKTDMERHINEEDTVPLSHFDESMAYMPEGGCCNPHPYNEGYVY
# Summary of the method: as §1
Sequence,binding signal (FLI1),binding signal (ELK1),binding signal (GABPA),binding signal (ERG),binding signal (ELF1),binding signal (EHF),binding signal (SPI1),binding signal (SPIB),binding signal (ELK3),binding signal (FEV),binding signal (ETV5),binding signal (SPIC),binding signal (ELF4),binding signal (ELK4),binding signal (ETV2),binding signal (ELF3),binding signal (ETV1)
GATGCA,"1.15 fold enrichment (6-mer frequency, TF over GST control)","1.14 fold enrichment (6-mer frequency, TF over GST control)","1.18 fold enrichment (6-mer frequency, TF over GST control)","1.11 fold enrichment (6-mer frequency, TF over GST control)","1.06 fold enrichment (6-mer frequency, TF over GST control)","1.2 fold enrichment (6-mer frequency, TF over GST control)","1.06 fold enrichment (6-mer frequency, TF over GST control)","1.23 fold enrichment (6-mer frequency, TF over GST control)","1.16 fold enrichment (6-mer frequency, TF over GST control)","1.12 fold enrichment (6-mer frequency, TF over GST control)","1.13 fold enrichment (6-mer frequency, TF over GST control)","1.17 fold enrichment (6-mer frequency, TF over GST control)","1.23 fold enrichment (6-mer frequency, TF over GST control)","1.19 fold enrichment (6-mer frequency, TF over GST control)","1 fold enrichment (6-mer frequency, TF over GST control)","1.16 fold enrichment (6-mer frequency, TF over GST control)","1.04 fold enrichment (6-mer frequency, TF over GST control)"
TGCCCT,"1.21 fold enrichment (6-mer frequency, TF over GST control)","1.25 fold enrichment (6-mer frequency, TF over GST control)","1.21 fold enrichment (6-mer frequency, TF over GST control)","1.09 fold enrichment (6-mer frequency, TF over GST control)","1.25 fold enrichment (6-mer frequency, TF over GST control)","1.12 fold enrichment (6-mer frequency, TF over GST control)","1.15 fold enrichment (6-mer frequency, TF over GST control)","1.16 fold enrichment (6-mer frequency, TF over GST control)","1.07 fold enrichment (6-mer frequency, TF over GST control)","1.18 fold enrichment (6-mer frequency, TF over GST control)","1.11 fold enrichment (6-mer frequency, TF over GST control)","1.2 fold enrichment (6-mer frequency, TF over GST control)","1.12 fold enrichment (6-mer frequency, TF over GST control)","1.25 fold enrichment (6-mer frequency, TF over GST control)","1.13 fold enrichment (6-mer frequency, TF over GST control)","1.27 fold enrichment (6-mer frequency, TF over GST control)","1.08 fold enrichment (6-mer frequency, TF over GST control)"
